Data from PubChem BioAssay AID1159580 (chemical genetic matrix, 2015).
Values joined by “and” are separate entries in the source; they are usually repeats but may differ in a detail not shown here. Identical values can stand only once. The campaign covered roughly 5,500 compounds. About 2,000 (36%) were called active. Not shown: some 18% with an inconclusive outcome. Cut-off read from the data, not from the text of the source: active = normalized growth mostly below about 0.91 (no sharp cut-off); inconclusive = no clear call, values can overlap the other calls; inactive = mostly above about 0.92. The list shows a part of the results.

Assay: chemical genetic growth profiling, strain panel (AID 1159580);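 note: tested at 20 µM; growth read once vehicle control cultures reached saturation at 30 °C; 1 = growth at the plate median or of vehicle wells; lower values mean less growth of the strain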
Details: S. cerevisiae deletion strains, growth OD

Measured: normalized growth

O=C(NCO)c1cccnc1
inactive: locus YAL013W, strain DEP1, stronger effect = lower value 0.99 | locus YAL021C, strain ccr4, stronger effect = lower value 1.02 | locus YAL026C, strain drs2, stronger effect = lower value 1.01 | locus YAL030W, strain snc1, stronger effect = lower value 1.01 | locus YBL061C, strain skt5, stronger effect = lower value 1.01 | locus YBR009C, strain hhf1, stronger effect = lower value 0.998 | locus YBR021W, strain FUR4, stronger effect = lower value 1.04 | locus YBR023C, strain chs3, stronger effect = lower value 1 | locus YBR171W, strain sec66, stronger effect = lower value 1.03 | locus YBR229C, strain ROT2, stronger effect = lower value 0.997 | locus YBR231C, strain swc5, stronger effect = lower value 1 | locus YBR279W, strain paf1, stronger effect = lower value 1.01 | locus YCL011C, strain gbp2, stronger effect = lower value 1.01 | locus YCL016C, strain dcc1, stronger effect = lower value 1.01 | locus YCL029C, strain bik1, stronger effect = lower value 0.971 | locus YCL061C, strain MRC1, stronger effect = lower value 0.999 | locus YCL069W, strain vba3, stronger effect = lower value 1 | locus YCR088W, strain abp1, stronger effect = lower value 1 | locus YDL005C, strain med2, stronger effect = lower value 1 | locus YDL035C, strain GPR1, stronger effect = lower value 0.985 | locus YDL040C, strain nat1, stronger effect = lower value 1.01 | locus YDL074C, strain BRE1, stronger effect = lower value 1 | locus YDL101C, strain DUN1, stronger effect = lower value 0.99 | locus YDL134C, strain PPH21, stronger effect = lower value 0.988 | locus YDL185W, strain tfp1, stronger effect = lower value 1.01 | locus YDL192W, strain arf1, stronger effect = lower value 0.987 | locus YDR001C, strain nth1, stronger effect = lower value 1 | locus YDR069C, strain doa4, stronger effect = lower value 0.999 | locus YDR101C, strain arx1, stronger effect = lower value 0.991 | locus YDR137W, strain rgp1, stronger effect = lower value 1.02 | locus YDR150W, strain NUM1, stronger effect = lower value 0.98 | locus YDR159W, strain sac3, stronger effect = lower value 1 | locus YDR162C, strain NBP2, stronger effect = lower value 1 | locus YDR195W, strain ref2 0.993 | locus YDR297W, strain sur2, stronger effect = lower value 1.01 | locus YDR318W, strain mcm21, stronger effect = lower value 0.978 | locus YDR334W, strain swr1, stronger effect = lower value 1.01 | locus YDR335W, strain msn5, stronger effect = lower value 1.01 | locus YDR388W, stronger effect = lower value 0.989 | locus YDR392W, strain spt3, stronger effect = lower value 0.893 | locus YDR502C, strain sam2, stronger effect = lower value 0.996 | locus YEL003W, strain gim4, stronger effect = lower value 1.01 | locus YEL037C, strain rad23, stronger effect = lower value 1.02 | locus YEL061C, strain CIN8 (second series), stronger effect = lower value 1.01 | locus YEL061C, strain CIN8, stronger effect = lower value 0.996 | locus YER015W, strain faa2, stronger effect = lower value 1 | locus YER016W, strain bim1, stronger effect = lower value 1.01 | locus YER110C, stronger effect = lower value 0.97 | locus YER111C, strain swi4, stronger effect = lower value 1 | locus YER155C, strain BEM2 (second series), stronger effect = lower value 1.01 | locus YER155C, strain BEM2, stronger effect = lower value 0.996 | locus YER167W, strain BCK2, stronger effect = lower value 0.982 | locus YFR010W, strain ubp6, stronger effect = lower value 1.01 | locus YGL078C, strain dbp3, stronger effect = lower value 0.979 | locus YGL086W, strain mad1, stronger effect = lower value 0.983 | locus YGL167C, strain pmr1, stronger effect = lower value 1.01 | locus YGL173C, strain kem1, stronger effect = lower value 1.01 | locus YGL227W, strain vid30, stronger effect = lower value 1 | locus YGL240W, strain doc1, stronger effect = lower value 0.988 | locus YGL248W, strain PDE1, stronger effect = lower value 0.994 | locus YGL253W, strain hxk2, stronger effect = lower value 1.01 | locus YGR078C, strain PAC10, stronger effect = lower value 0.995 | locus YGR135W, strain pre9, stronger effect = lower value 1.02 | locus YGR229C, strain SMI1, stronger effect = lower value 1.01 | locus YGR252W, strain gcn5, stronger effect = lower value 1.01 | locus YHR013C, strain ard1, stronger effect = lower value 0.984 | locus YHR027C, strain rpn1, stronger effect = lower value 1.01 | locus YHR030C, strain SLT2, stronger effect = lower value 0.984 and 0.995 | locus YHR079C, strain IRE1 (second series), stronger effect = lower value 0.989 | locus YHR079C, strain IRE1, stronger effect = lower value 0.992 | locus YHR094C, strain hxt1, stronger effect = lower value 0.982 | locus YHR129C, strain ARP1, stronger effect = lower value 0.994 | locus YHR142W, strain chs7, stronger effect = lower value 1.02 | locus YHR200W, strain rpn10, stronger effect = lower value 0.981 | locus YIL066C, strain RNR3, stronger effect = lower value 0.98 | locus YIL073C, strain SPO22, stronger effect = lower value 0.894 | locus YIL125W, strain kgd1, stronger effect = lower value 0.975 | locus YIR030C, strain dcg1, stronger effect = lower value 0.992 | locus YJL092W, strain hpr5, stronger effect = lower value 1.01 | locus YJL095W, strain BCK1 (second series), stronger effect = lower value 1 | locus YJL095W, strain BCK1, stronger effect = lower value 1.01 and 0.998 | locus YJL115W, strain asf1, stronger effect = lower value 1 | locus YJL129C, strain trk1, stronger effect = lower value 1.01 | locus YJL134W, strain LCB3, stronger effect = lower value 0.988 | locus YJL154C, strain vps35, stronger effect = lower value 1 | locus YJL164C, strain tpk1, stronger effect = lower value 0.998 | locus YJL166W, strain qcr8, stronger effect = lower value 1.01 | locus YJL168C, strain set2, stronger effect = lower value 0.982 | locus YJL187C, strain SWE1 (second series), stronger effect = lower value 0.982 | locus YJL187C, strain SWE1, stronger effect = lower value 1 | locus YJR043C, strain POL32, stronger effect = lower value 0.983 | locus YJR066W, strain TOR1, stronger effect = lower value 0.906
